Numbering of substitutions follows the chain as printed.

The first assay addresses T1, VENTX (Homo sapiens, UniProt O95231 78-163).
T1 sequence: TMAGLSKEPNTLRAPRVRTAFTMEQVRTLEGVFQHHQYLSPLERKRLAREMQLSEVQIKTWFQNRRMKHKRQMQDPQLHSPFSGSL
The experiment in a line: PBM; 200 nM protein, PBS. To be noted: dsDNA, one strand shown.
As to CGAGCGAC, the binding signal was 7.84 upbm affinity estimate (log intensity, higher = more binding, comparable within an allelic series).
Take CCGTCCGC: the binding signal is 8.02 upbm affinity estimate (log intensity, higher = more binding, comparable within an allelic series).
Consider GACCCAGC, for which the binding signal is 8.16 upbm affinity estimate (log intensity, higher = more binding, comparable within an allelic series).
Same read-out and setting: the result for CCGGGAGG reads 7.94 upbm affinity estimate (log intensity, higher = more binding, comparable within an allelic series).
Same read-out and setting: the result for GCCGCAGC reads 8.11 upbm affinity estimate (log intensity, higher = more binding, comparable within an allelic series); that for CCAGGGCC, 8.27 upbm affinity estimate (log intensity, higher = more binding, comparable within an allelic series); that for CCCTTCCG, 8.37 upbm affinity estimate (log intensity, higher = more binding, comparable within an allelic series).
The same measure, in the same setting: as for GTATTAAA, the figure is 10.3 upbm affinity estimate (log intensity, higher = more binding, comparable within an allelic series); as for GCTTGGCC, 7.97 upbm affinity estimate (log intensity, higher = more binding, comparable within an allelic series).
For the sequence CTGGGACC, the binding signal was 8.05 upbm affinity estimate (log intensity, higher = more binding, comparable within an allelic series).
Still for that read-out and setting: as for GGCACCAC, the figure is 8.1 upbm affinity estimate (log intensity, higher = more binding, comparable within an allelic series); as for CCCGGACG, 7.88 upbm affinity estimate (log intensity, higher = more binding, comparable within an allelic series).
On the same count and under the same terms, as for CACGGGGG, the figure is 7.81 upbm affinity estimate (log intensity, higher = more binding, comparable within an allelic series).
Same read-out and setting: the result for AGAGGGGC reads 8.3 upbm affinity estimate (log intensity, higher = more binding, comparable within an allelic series); that for GGCGGAAC, 8.22 upbm affinity estimate (log intensity, higher = more binding, comparable within an allelic series); that for AAATCTAC, 9.65 upbm affinity estimate (log intensity, higher = more binding, comparable within an allelic series).
Take CAAGGCCC: the binding signal was 7.78 upbm affinity estimate (log intensity, higher = more binding, comparable within an allelic series).
CTCCCGAG: the binding signal is 8.1 upbm affinity estimate (log intensity, higher = more binding, comparable within an allelic series).
As to CGGAGGGA, the binding signal was 7.97 upbm affinity estimate (log intensity, higher = more binding, comparable within an allelic series).
Same read-out and setting: as for GCGCGCCC, the figure is 8.26 upbm affinity estimate (log intensity, higher = more binding, comparable within an allelic series).
Same read-out and setting: as for CGGGCACG, the figure is 7.98 upbm affinity estimate (log intensity, higher = more binding, comparable within an allelic series); as for ATGATATG, 9.91 upbm affinity estimate (log intensity, higher = more binding, comparable within an allelic series).
Take AGTTAATG: the binding signal is 12.4 upbm affinity estimate (log intensity, higher = more binding, comparable within an allelic series).
Still for that read-out and setting: the result for CCCCTCCC reads 7.87 upbm affinity estimate (log intensity, higher = more binding, comparable within an allelic series); that for GCCAGGGC, 7.69 upbm affinity estimate (log intensity, higher = more binding, comparable within an allelic series); that for GGGAGGAC, 8.18 upbm affinity estimate (log intensity, higher = more binding, comparable within an allelic series).
Still for that read-out and setting: as for AATGATAC, the figure is 10.2 upbm affinity estimate (log intensity, higher = more binding, comparable within an allelic series); as for CCCCCTGC, 8.15 upbm affinity estimate (log intensity, higher = more binding, comparable within an allelic series).

In the next assay the target is T2, SIX6 (Homo sapiens, UniProt O95475 114-200, L143V).
T2 sequence: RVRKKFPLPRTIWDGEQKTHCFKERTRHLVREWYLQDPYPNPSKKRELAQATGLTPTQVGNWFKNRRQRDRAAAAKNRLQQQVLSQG
The experiment in a line: PBM; 200 nM protein, PBS. To be noted: dsDNA, one strand shown.
In the case of GCTTGGCC, the binding signal is 8.84 upbm affinity estimate (log intensity, higher = more binding, comparable within an allelic series).
On the same count and under the same terms, as for GGCGGAAC, the figure is 8.81 upbm affinity estimate (log intensity, higher = more binding, comparable within an allelic series); as for CAAGGCCC, 8.85 upbm affinity estimate (log intensity, higher = more binding, comparable within an allelic series).
For GCGCGCCC, the binding signal was 8.71 upbm affinity estimate (log intensity, higher = more binding, comparable within an allelic series).
The same measure, in the same setting: the result for ATGATATG reads 10.4 upbm affinity estimate (log intensity, higher = more binding, comparable within an allelic series).
On the same count and under the same terms, as for AATGATAC, the figure is 10.6 upbm affinity estimate (log intensity, higher = more binding, comparable within an allelic series).

The target in another assay is HOXA7 (Homo sapiens, UniProt P31268 116-202). Nature of the assay: PBM; 200 nM protein, PBS. The following applies: dsDNA, one strand shown.
Chain of HOXA7 (P31268 116-202): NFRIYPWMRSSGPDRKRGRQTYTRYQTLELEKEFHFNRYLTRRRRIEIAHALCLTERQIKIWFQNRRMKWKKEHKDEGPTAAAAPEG
As to CCATTAAC, the binding signal is 11.5 upbm affinity estimate (log intensity, higher = more binding, comparable within an allelic series).
Regarding GCCATTAA, the binding signal is 11.9 upbm affinity estimate (log intensity, higher = more binding, comparable within an allelic series).
The same measure, in the same setting: the result for CCCGGACG reads 8.42 upbm affinity estimate (log intensity, higher = more binding, comparable within an allelic series).

The next assay concerns the target T3, SIX6 (Homo sapiens, UniProt O95475 114-200, H141N).
T3 sequence: T2 sequence with H28N, V30L
Nature of the assay: PBM; 200 nM protein, PBS. To be noted: dsDNA, one strand shown.
As to GCTTGGCC, the binding signal is 8.96 upbm affinity estimate (log intensity, higher = more binding, comparable within an allelic series).
Still for that read-out and setting: as for GGCGGAAC, the figure is 8.78 upbm affinity estimate (log intensity, higher = more binding, comparable within an allelic series).
As for CAAGGCCC, the binding signal was 8.89 upbm affinity estimate (log intensity, higher = more binding, comparable within an allelic series).
On the same count and under the same terms, the result for GCGCGCCC reads 8.79 upbm affinity estimate (log intensity, higher = more binding, comparable within an allelic series).
Same read-out and setting: as for ATGATATG, the figure is 11.3 upbm affinity estimate (log intensity, higher = more binding, comparable within an allelic series); as for AATGATAC, 11.5 upbm affinity estimate (log intensity, higher = more binding, comparable within an allelic series).

The next assay has as its target T4, SIX6 (Homo sapiens, UniProt O95475 114-200, T165P).
T4 sequence: T2 sequence with V30L, T52P
The experiment in a line: PBM; 200 nM protein, PBS. The following applies: dsDNA, one strand shown.
Take GCTTGGCC: the binding signal was 8.86 upbm affinity estimate (log intensity, higher = more binding, comparable within an allelic series).
On the same count and under the same terms, as for GGCGGAAC, the figure is 8.99 upbm affinity estimate (log intensity, higher = more binding, comparable within an allelic series); as for CAAGGCCC, 8.97 upbm affinity estimate (log intensity, higher = more binding, comparable within an allelic series); as for GCGCGCCC, 8.94 upbm affinity estimate (log intensity, higher = more binding, comparable within an allelic series).
Still for that read-out and setting: the result for ATGATATG reads 9.99 upbm affinity estimate (log intensity, higher = more binding, comparable within an allelic series); that for AATGATAC, 10.1 upbm affinity estimate (log intensity, higher = more binding, comparable within an allelic series).

A further assay has as its target T5, VENTX (Homo sapiens, UniProt O95231 78-163, Y115F).
T5 sequence: T1 sequence with Y38F
Nature of the assay: PBM; 200 nM protein, PBS. The following applies: dsDNA, one strand shown.
Regarding CCATTAAC, the binding signal was 11.7 upbm affinity estimate (log intensity, higher = more binding, comparable within an allelic series).
Regarding GGGGTACC, the binding signal is 7.99 upbm affinity estimate (log intensity, higher = more binding, comparable within an allelic series).
Same read-out and setting: as for GCCATTAA, the figure is 11.6 upbm affinity estimate (log intensity, higher = more binding, comparable within an allelic series); as for CCCCCTGA, 7.94 upbm affinity estimate (log intensity, higher = more binding, comparable within an allelic series).
Still for that read-out and setting: as for CCCCATGC, the figure is 8.2 upbm affinity estimate (log intensity, higher = more binding, comparable within an allelic series); as for CCCCTCGG, 8.04 upbm affinity estimate (log intensity, higher = more binding, comparable within an allelic series).
Still for that read-out and setting: the result for CGAGCGAC reads 8.14 upbm affinity estimate (log intensity, higher = more binding, comparable within an allelic series); that for CCGTCCGC, 7.93 upbm affinity estimate (log intensity, higher = more binding, comparable within an allelic series).
As to GACCCAGC, the binding signal was 8.12 upbm affinity estimate (log intensity, higher = more binding, comparable within an allelic series).
For the sequence CCGGGAGG, the binding signal is 8.13 upbm affinity estimate (log intensity, higher = more binding, comparable within an allelic series).
GCCGCAGC: the binding signal is 8.14 upbm affinity estimate (log intensity, higher = more binding, comparable within an allelic series).
Still for that read-out and setting: as for CCAGGGCC, the figure is 8.19 upbm affinity estimate (log intensity, higher = more binding, comparable within an allelic series).
The same measure, in the same setting: the result for CCCTTCCG reads 8.15 upbm affinity estimate (log intensity, higher = more binding, comparable within an allelic series).
On the same count and under the same terms, as for GCTTGGCC, the figure is 7.9 upbm affinity estimate (log intensity, higher = more binding, comparable within an allelic series); as for CTGGGACC, 8.06 upbm affinity estimate (log intensity, higher = more binding, comparable within an allelic series); as for GGCACCAC, 8.09 upbm affinity estimate (log intensity, higher = more binding, comparable within an allelic series).
As to CCCGGACG, the binding signal was 8.04 upbm affinity estimate (log intensity, higher = more binding, comparable within an allelic series).
The same measure, in the same setting: the result for CACGGGGG reads 7.86 upbm affinity estimate (log intensity, higher = more binding, comparable within an allelic series); that for AGAGGGGC, 8.07 upbm affinity estimate (log intensity, higher = more binding, comparable within an allelic series).
The same measure, in the same setting: as for GGCGGAAC, the figure is 8.15 upbm affinity estimate (log intensity, higher = more binding, comparable within an allelic series).
Take CAAGGCCC: the binding signal was 7.82 upbm affinity estimate (log intensity, higher = more binding, comparable within an allelic series).
On the same count and under the same terms, the result for CTCCCGAG reads 8.07 upbm affinity estimate (log intensity, higher = more binding, comparable within an allelic series); that for CGGAGGGA, 8.17 upbm affinity estimate (log intensity, higher = more binding, comparable within an allelic series).
Still for that read-out and setting: as for GCGCGCCC, the figure is 8.22 upbm affinity estimate (log intensity, higher = more binding, comparable within an allelic series); as for CGGGCACG, 8.07 upbm affinity estimate (log intensity, higher = more binding, comparable within an allelic series); as for AGTTAATG, 11.4 upbm affinity estimate (log intensity, higher = more binding, comparable within an allelic series).
The same measure, in the same setting: the result for CCCCTCCC reads 8.02 upbm affinity estimate (log intensity, higher = more binding, comparable within an allelic series); that for GCCAGGGC, 7.85 upbm affinity estimate (log intensity, higher = more binding, comparable within an allelic series).
As to GGGAGGAC, the binding signal is 8.28 upbm affinity estimate (log intensity, higher = more binding, comparable within an allelic series).
On the same count and under the same terms, the result for AATGATAC reads 9.98 upbm affinity estimate (log intensity, higher = more binding, comparable within an allelic series).
Same read-out and setting: the result for CCCCCTGC reads 8.11 upbm affinity estimate (log intensity, higher = more binding, comparable within an allelic series).

For the next assay, the target named is T6, SIX6 (Homo sapiens, UniProt O95475 114-200, L167M).
T6 sequence: T2 sequence with V30L, L54M
Nature of the assay: PBM; 200 nM protein, PBS. To be noted: dsDNA, one strand shown.
Take GCTTGGCC: the binding signal was 8.89 upbm affinity estimate (log intensity, higher = more binding, comparable within an allelic series).
On the same count and under the same terms, the result for GGCGGAAC reads 8.81 upbm affinity estimate (log intensity, higher = more binding, comparable within an allelic series).
Same read-out and setting: the result for CAAGGCCC reads 8.85 upbm affinity estimate (log intensity, higher = more binding, comparable within an allelic series).
Same read-out and setting: the result for GCGCGCCC reads 8.76 upbm affinity estimate (log intensity, higher = more binding, comparable within an allelic series).
On to ATGATATG, for which the binding signal was 10.7 upbm affinity estimate (log intensity, higher = more binding, comparable within an allelic series).
On the same count and under the same terms, as for AATGATAC, the figure is 11 upbm affinity estimate (log intensity, higher = more binding, comparable within an allelic series).

(Values after paper PMC11006913.)
